In the antibiotic and cytotoxicity screens of Wong et al. (2023):
Among all 39,000 compounds or so, about 1,500 (3.8%) were called active. Only a selection was taken, and actives are over-represented in it overall.

test system: HSkMC (human skeletal muscle cells); assay: cytotoxicity call (relative viability < 0.9); conditions: 10 µM

| Structure (SMILES) | cytotoxicity call |
| --- | --- |
| CC(C)NC(=O)N(C)C[C@@H]1OCCCC[C@@H](C)Oc2ccc(NC(=O)C3CCCCC3)cc2C(=O)N([C@@H](C)CO)C[C@@H]1C | inactive |
| C[C@H]1CN([C@@H](C)CO)C(=O)Cc2cc(NC(=O)Cc3cn(C)c4ccccc34)ccc2O[C@H]1CN(C)Cc1ccc(C(F)(F)F)cc1 | inactive |
| C[C@@H]1CN([C@H](C)CO)C(=O)c2cc(NC(=O)Nc3cccc4ccccc34)ccc2O[C@H]1CN(C)Cc1ccc(Oc2ccccc2)cc1 | inactive |
| COC(=O)CN1C(=O)COc2ccc(C)cc21 | inactive |
| C[C@H]1CN([C@@H](C)CO)C(=O)c2cc(C#CCN(C)C)cnc2O[C@@H]1CN(C)C(=O)c1cnccn1 | inactive |
| Cc1noc(C)c1S(=O)(=O)N(C)C[C@@H]1Oc2ccc(NS(=O)(=O)c3cccs3)cc2CC(=O)N([C@H](C)CO)C[C@H]1C | inactive |
| C=C1C[C@@H]2CC[C@@]34C[C@H]5O[C@H]6[C@@H](O3)[C@H]3O[C@H](CC[C@@H]3O[C@H]6[C@H]5O4)CC(=O)C[C@@H]3[C@@H](OC)[C@@H](C[C@H](O)CN)O[C@H]3C[C@H]3O[C@@H](CC[C@@H]1O2)C[C@@H](C)C3=C | active |
| C[C@@H]1CN([C@@H](C)CO)C(=O)c2cc(NC(=O)Cc3ccccc3)ccc2O[C@@H](C)CCCCO[C@@H]1CN(C)C(=O)Nc1cccc2ccccc12 | inactive |
| COc1ccc(N(C(=O)CCl)[C@@H](C(=O)NCCc2ccccc2)c2ccc(Cl)s2)cc1Cl | active |
| C[C@H](CO)N1C[C@H](C)[C@H](CN(C)S(C)(=O)=O)Oc2ccc(NS(=O)(=O)c3ccc(F)cc3)cc2CC1=O | inactive |
| COc1ccc(NC(=O)Nc2ccc3c(c2)CC(=O)N([C@@H](C)CO)C[C@H](C)[C@H](CN(C)Cc2ccc(Cl)c(Cl)c2)O3)cc1 | active |
| C[C@@H]1CN([C@H](C)CO)C(=O)Cc2cc(NS(=O)(=O)c3ccc(Cl)cc3)ccc2O[C@H]1CN(C)Cc1ccc(C(F)(F)F)cc1 | active |
| C[C@@H]1CN([C@@H](C)CO)C(=O)Cc2cc(NC(=O)Nc3ccc(F)cc3)ccc2O[C@@H]1CN(C)Cc1ccc(Oc2ccccc2)cc1 | inactive |
| COc1cccc(C#Cc2ccc([C@H]3[C@H]4CN(S(=O)(=O)c5ccccc5C)CC(=O)N4[C@H]3CO)cc2)c1 | inactive |
| C[C@H](CO)N1C[C@H](C)[C@@H](CN(C)CC2CCCCC2)OCCCC[C@H](C)Oc2ccc(NC(=O)CCCCCC(=O)Nc3ccccc3N)cc2C1=O | inactive |
| CC1(C)CC[C@]2(C(=O)O[C@@H]3O[C@H](CO)[C@@H](O)[C@H](O)[C@H]3O)CC[C@]3(C)C(=CC[C@H]4[C@@]5(C)CC[C@@H](O[C@@H]6O[C@H](C(=O)O)[C@@H](O[C@@H]7OC[C@@H](O)[C@H](O)[C@H]7O)[C@H](O[C@@H]7OC[C@](O)(CO)[C@H]7O)[C@H]6O)C(C)(C)[C@@H]5CC[C@]43C)[C@@H]2C1 | inactive |
| C[C@@H]1CN([C@H](C)CO)C(=O)c2cc(NC(=O)Nc3cccc4ccccc34)ccc2O[C@H]1CN(C)C(=O)NC1CCCCC1 | active |
| O=C(CN1CCOCC1)NCC[C@@H]1CC[C@@H](NC(=O)c2ccccc2F)[C@H](CO)O1 | inactive |
| C[C@@H]1CN([C@@H](C)CO)C(=O)c2cc(NC(=O)Cc3ccccc3)ccc2O[C@H]1CN(C)S(=O)(=O)c1cccs1 | inactive |

| Structure (SMILES) | cytotoxicity call |
| --- | --- |
| CC[C@@H]1OC(=O)[C@H](C)[C@@H](O[C@H]2C[C@@](C)(OC)[C@@H](O)[C@H](C)O2)[C@H](C)[C@@H](O[C@@H]2O[C@H](C)C[C@H](N(C)C)[C@H]2O)[C@](C)(O)C[C@@H](C)/C(=N\OCOCCOC)[C@H](C)[C@@H](O)[C@]1(C)O | inactive |
| CN(C)CCCCNC(=O)[C@H]1C[C@H]2C(=O)N3CCC[C@H]3C(=O)N2[C@H]1c1cccc(OCCO)c1 | inactive |
| C[C@H]1CN([C@@H](C)CO)S(=O)(=O)c2ccc(C#CCC3CCCC3)cc2O[C@@H]1CN(C)C(=O)c1cnccn1 | inactive |
| COc1ccc(NC(=O)Nc2ccc3c(c2)C(=O)N([C@@H](C)CO)C[C@@H](C)[C@@H](CN(C)S(=O)(=O)c2cccs2)OCCCC[C@H](C)O3)cc1 | inactive |
| CS(=O)(=O)N1C[C@H]2C[C@@H](F)[C@@H](O)[C@@H]2C1 | inactive |
| Cc1ccc(S(=O)(=O)Nc2ccc3c(c2)C(=O)N([C@H](C)CO)C[C@H](C)[C@@H](CN(C)Cc2ccc(C(F)(F)F)cc2)OCCCC[C@H](C)O3)cc1 | inactive |
| Cc1noc(C)c1S(=O)(=O)Nc1ccc2c(c1)C(=O)N([C@H](C)CO)C[C@@H](C)[C@@H](CN(C)Cc1ccc(C(F)(F)F)cc1)OCCCC[C@H](C)O2 | inactive |
| C[C@@H]1CN([C@H](C)CO)C(=O)c2cc(NC(=O)Nc3cccc4ccccc34)ccc2O[C@H]1CN(C)Cc1ccc(C(=O)O)cc1 | inactive |
| C[C@H](CO)N1C[C@H](C)[C@@H](CN(C)S(=O)(=O)c2cn(C)cn2)Oc2cc(C3=CCCC3)ccc2S1(=O)=O | inactive |
| COc1ccccc1S(=O)(=O)N[C@H]1CC[C@@H](CCNC(=O)C2CC2)O[C@@H]1CO | inactive |
| C[C@@H]1CN([C@H](C)CO)C(=O)c2cc(N(C)C)ccc2O[C@@H](C)CCCCO[C@H]1CN(C)Cc1ccc(C(=O)Nc2ccccc2N)cc1 | inactive |
| C[C@H]1CN([C@@H](C)CO)S(=O)(=O)c2ccc(-c3ccncc3)cc2O[C@@H]1CN(C)C(=O)c1cccc(F)c1 | inactive |
| Cc1noc(C)c1NC(=O)Nc1cccc2c1O[C@@H](CN(C)C(=O)NC(C)C)[C@@H](C)CN([C@@H](C)CO)C2=O | inactive |
| Cc1noc(C)c1NC(=O)N(C)C[C@@H]1Oc2ccc(NS(=O)(=O)c3cccs3)cc2CC(=O)N([C@@H](C)CO)C[C@H]1C | inactive |
| C[C@H]1CN([C@@H](C)CO)C(=O)c2c(c3ccccc3n2C)-c2ccccc2CO[C@H]1CN(C)Cc1ccc(C(F)(F)F)cc1 | inactive |
| CO[C@@H]1CN(C)C(=O)c2cc(NC(=O)c3ccccc3)ccc2OC[C@H](C)N(C(=O)CN(C)C)C[C@@H]1C | inactive |
| C[C@@H]1CN([C@@H](C)CO)C(=O)c2cccc(NC(=O)Nc3cccc4ccccc34)c2O[C@@H]1CN(C)S(=O)(=O)c1cccs1 | inactive |
| C[C@H]1CN([C@@H](C)CO)S(=O)(=O)c2ccc(C#Cc3ccncc3)cc2O[C@H]1CN(C)C(=O)C1CCOCC1 | inactive |
| C[C@H]1CN([C@@H](C)CO)S(=O)(=O)c2ccc(C#CC3(O)CCCC3)cc2O[C@@H]1CN(C)C(=O)Nc1cccc(F)c1 | active |
